In PubChem BioAssay:
Several values for one entry are separate records, joined by “and”; a condition that tells them apart may be missing. Identical values can stand only once. Results filed as inconclusive are left out. Activity calls are given as the source filed them.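 How the source made its calls, unless noted: active means normalized viability below 100% at a tested concentration; inactive means the rest.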

How the values were obtained:
[1] = growth inhibition of DIPG glioma cells, dose response, cell-based, SU-DIPG-XIII, MIPE4.0, CellTiter-Glo, qHTS (AID 1347061; cut-off not given, nearly all actives have AC50 up to about 37 µM;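 further: cells exposed to compound for 48 hours before readout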); conditions: SU-DIPG-XIII viability, CellTiter-Glo ATP luminescence
[2] = growth inhibition of DIPG glioma cells, dose response, cell-based, JHH-DIPG-1, MIPE4.0, CellTiter-Glo, qHTS (AID 1347062; cut-off not given, nearly all actives have AC50 up to about 27 µM); conditions: JHH-DIPG-1 viability, CellTiter-Glo ATP luminescence
[3] = SU-DIPG-VI glioma cell viability, MIPE4.0 library, CellTiter-Glo luminescence, qHTS (AID 1347066; cut-off not given, nearly all actives have AC50 up to about 30 µM;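 further: cells exposed to compound for 48 hours before readout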); conditions: CellTiter-Glo ATP luminescence
[4] = survival rescue of mitochondrial mutant cells in low glucose, primary screen, MELAS cybrids, Rieske KO mouse fibroblasts, CellTiter-Glo (AID 1508586;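 active means mean z-score across replicates of 1.96 or higher in either the MELAS or the Rieske mutant cell line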;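 further: z relative to plate mean and SD of compound and empty wells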)
[5] = growth inhibition of DIPG glioma cells, dose response, cell-based, SU-DIPG-IV, MIPE4.0, CellTiter-Glo, qHTS (AID 1347063; cut-off not given, nearly all actives have AC50 up to about 30 µM;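 further: compound exposure lasted 48 hours before the viability readout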); conditions: SU-DIPG-IV viability, CellTiter-Glo ATP luminescence
[6] = sensitizers of A549 cells to miR-34 induction, primary screen, imaging, A549 dox-inducible miR-34, nuclei and caspase counts (AID 1347080;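 active means compounds whose cell count with miR-34 switched on is under 0.7 times the count with it off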); conditions: A549 miR-34 inducible, Hoechst nuclei count, 48 h
[7] = viability loss in pontine glioma line – cell-based, SU-DIPG-XXV, MIPE5.0, CellTiter-Glo, qHTS, dose response (AID 1347065; cut-off not given, nearly all actives have AC50 up to about 26 µM;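 further: cells exposed to compound for 48 hours before ATP readout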); conditions: CellTiter-Glo ATP luminescence
[8] = JHH-DIPG-1 glioma cell viability, MIPE5.0 library, CellTiter-Glo luminescence, qHTS (AID 1347067; cut-off not given, nearly all actives have AC50 up to about 26 µM;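 further: cells exposed to compound for 48 hours before readout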); conditions: JHH-DIPG-1 glioma viability, CellTiter-Glo ATP luminescence
[9] = growth inhibition of DIPG glioma cells, dose response, cell-based, SU-DIPG-XIII, MIPE5.0, CellTiter-Glo, qHTS (AID 1347064; cut-off not given, nearly all actives have AC50 up to about 23 µM); conditions: SU-DIPG-XIII viability, CellTiter-Glo ATP luminescence
[10] = SU-DIPG-XXV glioma cell viability, MIPE5.0 library, qHTS (AID 1347068; cut-off not given, nearly all actives have IC50 up to about 30 µM)
[11] = modifiers of HSF1 nuclear foci, imaging, Selleck Cancer Library (AID 1347162; in the data active means plate-normalised HSF1 focus index below about 0.46); conditions: human cells, at 10 µM; SSMD: measured here: HSF1 foci SSMD mean; cell count: measured here: cell number; plate-normalised HSF1 focus index: stronger effect = lower value
[12] = ovarian cancer cell viability with rucaparib, profiling panel, oncology-focused library, rucaparib conditional (AID 1508598); conditions: patient-derived ovarian cancer cells, CellTiter-Glo viability, 144 h, stronger effect = lower value
[13] = MELAS cybrid survival, CellTiter-Glo 48 h, stronger effect = higher value
[14] = Rieske KO mouse fibroblast survival, CellTiter-Glo 72 h
[15] = stronger effect = lower value, cell number ratio, induced over uninduced
[16] = measured here: relative caspase fold change +Dox/-Dox
[17] = measured here: total cells with miR-34 induction, stronger effect = lower value
[18] = measured here: total cells without miR-34 induction
[19] = at 0.000305 µM, OCI-C5x cells, with rucaparib 10 µM, 100% = cells with rucaparib alone
[20] = at 0.000305 µM, OCI-C5x cells, without rucaparib
[21] = at 0.000305 µM, OCI-P5x cells, with rucaparib 20 µM, 100% = cells with rucaparib alone
[22] = at 0.000305 µM, OCI-P5x cells, without rucaparib
[23] = at 0.00122 µM, OCI-C5x cells, with rucaparib 10 µM, 100% = cells with rucaparib alone
[24] = at 0.00122 µM, OCI-C5x cells, without rucaparib
[25] = at 0.00122 µM, OCI-P5x cells, with rucaparib 20 µM, 100% = cells with rucaparib alone
[26] = at 0.00122 µM, OCI-P5x cells, without rucaparib
[27] = at 0.00488 µM, OCI-C5x cells, with rucaparib 10 µM, 100% = cells with rucaparib alone
[28] = at 0.00488 µM, OCI-C5x cells, without rucaparib
[29] = at 0.00488 µM, OCI-P5x cells, with rucaparib 20 µM, 100% = cells with rucaparib alone
[30] = at 0.00488 µM, OCI-P5x cells, without rucaparib
[31] = at 0.0195 µM, OCI-C5x cells, with rucaparib 10 µM, 100% = cells with rucaparib alone
[32] = at 0.0195 µM, OCI-C5x cells, without rucaparib
[33] = at 0.0195 µM, OCI-P5x cells, with rucaparib 20 µM, 100% = cells with rucaparib alone
[34] = at 0.0195 µM, OCI-P5x cells, without rucaparib
[35] = at 0.0781 µM, OCI-C5x cells, with rucaparib 10 µM, 100% = cells with rucaparib alone
[36] = at 0.0781 µM, OCI-C5x cells, without rucaparib
[37] = at 0.0781 µM, OCI-P5x cells, with rucaparib 20 µM, 100% = cells with rucaparib alone
[38] = at 0.0781 µM, OCI-P5x cells, without rucaparib
[39] = at 0.313 µM, OCI-C5x cells, with rucaparib 10 µM, 100% = cells with rucaparib alone
[40] = at 0.313 µM, OCI-C5x cells, without rucaparib
[41] = at 0.313 µM, OCI-P5x cells, with rucaparib 20 µM, 100% = cells with rucaparib alone
[42] = at 0.313 µM, OCI-P5x cells, without rucaparib
[43] = at 1.25 µM, OCI-C5x cells, with rucaparib 10 µM, 100% = cells with rucaparib alone
[44] = at 1.25 µM, OCI-C5x cells, without rucaparib
[45] = at 1.25 µM, OCI-P5x cells, with rucaparib 20 µM, 100% = cells with rucaparib alone
[46] = at 1.25 µM, OCI-P5x cells, without rucaparib
[47] = at 5 µM, OCI-C5x cells, with rucaparib 10 µM, 100% = cells with rucaparib alone
[48] = at 5 µM, OCI-C5x cells, without rucaparib
[49] = at 5 µM, OCI-P5x cells, with rucaparib 20 µM, 100% = cells with rucaparib alone
[50] = at 5 µM, OCI-P5x cells, without rucaparib

CN(C)c1cc(NC(=O)CNC(C)(C)C)c(O)c2c1C[C@H]1C[C@H]3[C@H](N(C)C)C(=O)C(C(N)=O)=C(O)[C@@]3(O)C(=O)C1=C2O
0.0397: z-score [4, 14]
inactive: outcome [1] | outcome [2] | outcome [3] | z-score [4, 13] 0.577

O=c1cc(-c2ccc(O)c(O)c2)oc2cc(O)cc(O)c12
-0.97 and -0.213: z-score [4, 14]
8620 and 6020 and 9220: cell count [6, 18]
1.18 and 0.969 and 1.11: fold change [6, 16]
inactive: outcome [1] | outcome [5] | outcome [3] | fold change [6, 15] 0.817 and 1 and 0.947 | z-score [4, 13] -0.397 and 1.32
7040 and 6030 and 8740: cell count [6, 17]

CC(O)(C#Cc1ccc2c(c1)N(c1nc(N)ncc1Cl)CC2)c1nccs1 (centres undefined)
inactive: outcome [3]
active: AC50 [1] 16.6 µM | AC50 [5] 16.6 µM | AC50 [7] 13.2 µM | AC50 [8] 18.6 µM

CC(C)OC(=O)C1=CN(C(=O)c2ccc(F)c(F)c2)CC(C)(C)c2c1[nH]c1ccccc21
0.0698: z-score [4, 14]
3.1: SSMD [11]
7100: cell count [11]
7570: cell count [6, 17]
0.501: fold change [6, 16]
7590: cell count [6, 18]
inactive: outcome [1] | outcome [9] | outcome [7] | outcome [3] | outcome [8] | outcome [10] | fold change [6, 15] 0.997 | plate-normalised HSF1 focus index [11] 1.17 | z-score [4, 13] -0.00254 | viability [12, 19] 123% | viability [12, 20] 126% | viability [12, 21] 115% | viability [12, 22] 112% | viability [12, 23] 116% | viability [12, 24] 130% | viability [12, 25] 117% | viability [12, 26] 110% | viability [12, 27] 128% | viability [12, 28] 128% | viability [12, 29] 111% | viability [12, 30] 115% | viability [12, 31] 108% | viability [12, 32] 126% | viability [12, 33] 118% | viability [12, 34] 115% | viability [12, 35] 112% | viability [12, 36] 128% | viability [12, 37] 115% | viability [12, 38] 116% | viability [12, 39] 125% | viability [12, 40] 131% | viability [12, 41] 113% | viability [12, 42] 114% | viability [12, 43] 114% | viability [12, 44] 122% | viability [12, 45] 114% | viability [12, 46] 106% | viability [12, 47] 125% | viability [12, 48] 118% | viability [12, 49] 114% | viability [12, 50] 113%
active: AC50 [5] 26.4 µM

CC(C)CN(C[C@@H](O)[C@H](Cc1ccccc1)NC(=O)O[C@H]1CCOC1)S(=O)(=O)c1ccc(N)cc1
-0.0373: z-score [4, 14]
8920: cell count [6, 17]
1.32: fold change [6, 16]
10200: cell count [6, 18]
inactive: outcome [1] | outcome [2] | outcome [3] | fold change [6, 15] 0.871 | z-score [4, 13] -0.00484

N#Cc1ccc(NC(=O)Nc2ccccc2Br)c2n[nH]nc12
inactive: outcome [1] | outcome [7] | plate-normalised HSF1 focus index [11] 1
7440: cell count [11]
-0.0129: SSMD [11]

CC[C@]1(O)C[C@@H]2CN(CCc3c([nH]c4ccccc34)[C@@](C(=O)OC)(c3cc4c(cc3OC)N(C=O)[C@@H]3C45CCN4CC=C[C@](CC)([C@H]45)[C@@H](OC(C)=O)[C@]3(O)C(=O)OC)C2)C1 (some centres undefined)
6870: cell count [11]
inactive: outcome [1] | outcome [5] | plate-normalised HSF1 focus index [11] 1.12
2.03: SSMD [11]

CC(=O)O[C@@]12CO[C@@H]1C[C@H](O)[C@@]1(C)C(=O)[C@H](O)C3=C(C)[C@@H](OC(=O)C(O)[C@@H](NC(=O)OC(C)(C)C)c4ccccc4)C[C@@](O)([C@@H](OC(=O)c4ccccc4)[C@H]21)C3(C)C (some centres undefined)
inactive: outcome [1] | outcome [5] | outcome [3]

COc1cc2ncnc(Nc3cc(Br)c(O)c(Br)c3)c2cc1OC
active: AC50 [5] 2.35 µM
inactive: outcome [1] | outcome [3]

CCOC(=O)N1c2ccc(C(F)(F)F)cc2[C@@H](N(Cc2cc(C(F)(F)F)cc(C(F)(F)F)c2)C(=O)OC)C[C@H]1CC
inactive: outcome [1] | outcome [9] | outcome [3] | outcome [8] | outcome [10]

CCC(=O)OCC(=O)[C@@]1(OC(=O)CC)[C@@H](C)C[C@H]2[C@@H]3CCC4=CC(=O)C=C[C@]4(C)[C@@]3(F)[C@@H](O)C[C@@]21C
active: AC50 [1] 0.00935 µM | AC50 [5] 2.35 µM

COc1cccc2c1CCCC2CCCN1CCN(C2CCCCC2)CC1 (centres undefined)
5730: cell count [11]
active: AC50 [5] 18.7 µM
-2.1: SSMD [11]
inactive: outcome [1] | plate-normalised HSF1 focus index [11] 0.878

COc1ccc2cc(-c3nc(-c4ccc(S(C)=O)cc4)[nH]c3-c3ccncc3)ccc2c1 (centres undefined)
4.96: SSMD [11]
0.971: z-score [4, 14]
active: AC50 [7] 14.8 µM | viability [12, 23] 95.3% | viability [12, 28] 95.5% | viability [12, 30] 96.1% | viability [12, 31] 96.9% | viability [12, 33] 91.1% | viability [12, 34] 90.7% | viability [12, 37] 95.6% | viability [12, 38] 95.1% | viability [12, 41] 87.7% | viability [12, 42] 93.7% | viability [12, 46] 84% | viability [12, 49] 26.6% | viability [12, 50] 26.9%
inactive: outcome [1] | outcome [9] | outcome [3] | fold change [6, 15] 1.33 | plate-normalised HSF1 focus index [11] 1.27 | z-score [4, 13] -0.573 | viability [12, 19] 108% | viability [12, 20] 102% | viability [12, 21] 107% | viability [12, 22] 103% | viability [12, 24] 101% | viability [12, 25] 107% | viability [12, 26] 105% | viability [12, 27] 106% | viability [12, 29] 103% | viability [12, 32] 107% | viability [12, 35] 104% | viability [12, 36] 109% | viability [12, 39] 145% | viability [12, 40] 122% | viability [12, 43] 122% | viability [12, 44] 148% | viability [12, 45] 106% | viability [12, 47] 110% | viability [12, 48] 113%
5750: cell count [6, 18]
0.892: fold change [6, 16]
6890: cell count [11]
7650: cell count [6, 17]

Cc1cccc2c1CC[C@H](CN1CCC(c3c(Cl)cccc3Cl)CC1)C[C@@H]2O
inactive: outcome [1] | outcome [3]

CCOc1ccccc1OCCNC(C)Cc1ccc(OC)c(S(N)(=O)=O)c1 (centres undefined)
inactive: outcome [1] | outcome [5] | outcome [3]
